This passage reports z-score and composite z-score results from PubChem BioAssay.

Assay [1] can be described thus: resazurin metabolic signal in HepG2 cells – cell-based, resazurin fluorescence, 24 h, PK04 Diversity Set, profiling panel (AID 1172). Also: test concentration not given here. The settings on record: HepG2 viability, higher = more signal. For orientation: Alamar Blue is a resazurin reagent that responds to reducing activity.
A short description of assay [2]: budding yeast growth changes without added modifier – OD600, strain BY4716, 24 h, basal condition, primary screen (AID 1173). The following applies: S. cerevisiae BY4716 growth, OD600, 24 h; higher = more signal, called active from +8 up or from −8 down.
Assay [3] in a line: viability profiling in MM1S myeloma cells – cell-based, resazurin fluorescence, basal, 24 h, PK04 Diversity Set, profiling panel (AID 1174). Also: test concentration not given here. The settings on record: higher = more signal, called active from +8 up or from −8 down.
The target of assay [4] is Dihydroorotate dehydrogenase (quinone), mitochondrial (Plasmodium falciparum (isolate 3D7)) (UniProt Q08210). Description: inhibition of P. falciparum DHODH – biochemical, C-terminal His tag, absorbance 600 nm, primary screen (AID 1175).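 Also: recombinant parasite enzyme with a five histidine tag at its C terminus; test concentration not given here.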 The following applies: PfDHODH enzyme, DCIP absorbance 600 nm; higher = more signal, called active from +8 up or from −8 down.
Chain of Dihydroorotate dehydrogenase (quinone), mitochondrial (Plasmodium falciparum (isolate 3D7)) (Q08210 whole entry, looked up): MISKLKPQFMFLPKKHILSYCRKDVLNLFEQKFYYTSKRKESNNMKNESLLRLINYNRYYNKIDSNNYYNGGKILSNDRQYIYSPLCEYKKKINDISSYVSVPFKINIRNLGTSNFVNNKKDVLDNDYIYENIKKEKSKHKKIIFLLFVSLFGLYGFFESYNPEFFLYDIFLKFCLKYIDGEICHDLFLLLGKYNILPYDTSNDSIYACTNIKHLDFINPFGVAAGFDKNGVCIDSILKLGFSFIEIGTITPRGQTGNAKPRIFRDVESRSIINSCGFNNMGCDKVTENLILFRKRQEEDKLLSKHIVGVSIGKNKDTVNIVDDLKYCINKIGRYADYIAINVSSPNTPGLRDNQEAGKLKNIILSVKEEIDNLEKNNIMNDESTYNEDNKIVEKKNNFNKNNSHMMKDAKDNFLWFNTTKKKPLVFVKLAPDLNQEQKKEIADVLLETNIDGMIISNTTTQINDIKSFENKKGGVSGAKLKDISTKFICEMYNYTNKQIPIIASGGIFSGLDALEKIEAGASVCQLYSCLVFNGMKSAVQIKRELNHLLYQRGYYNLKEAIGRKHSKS
Assay [5] in a line: inhibition of PAO1 biofilm formation – strain PAO1, LB-PBS medium, absorbance 600 nm, primary screen (AID 1176). Also: test concentration not given here. The settings on record: P. aeruginosa PAO1 growth/biofilm, A600, 12 h; higher = more signal.
A short description of assay [6]: growth modulation of vineyard yeast isolate – strain RM11-1a, OD600, basal, 24 h, primary screen (AID 1177).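 Also: cultures grown under basal conditions with no added stressor; test concentration not given here.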 The following applies: S. cerevisiae RM11-1a growth, OD600, 24 h; higher = more signal, called active from +8 up or from −8 down.
Assay [7] in a line: growth of efflux-deficient E. coli DRC39 – strain DRC39, OD650, 24 h, E. coli filamentation inducers, primary screen (AID 1178).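 Also: growth measured as culture turbidity by optical density at 650 nm; test concentration not given here.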 The settings on record: E. coli DRC39 acrAB, higher = more signal, called active from +8 up or from −8 down.
The nature of assay [8]: growth of efflux-deficient E. coli DRC39 – strain DRC39, OD650, 48 h, E. coli filamentation inducers, primary screen (AID 1179).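 Also: screen aims at cell division blockers that make cells filament.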 The following applies: E. coli DRC39 delta-acrAB growth, higher = more signal, called active from +8 up or from −8 down.
The nature of assay [9]: viability profiling in RPMI8226 myeloma cells – cell-based, resazurin fluorescence, basal, 24 h, PK04 Diversity Set, profiling panel (AID 1180).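 Also: RPMI8826 multiple myeloma cell line at 5000 cells per well; test concentration not given here.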 The following applies: higher = more signal.
The target of assay [10] is E3 ubiquitin-protein ligase XIAP (Homo sapiens) (UniProt P98170). Kind of assay: small molecules binding XIAP protein – biophysical, small-molecule microarray, fluorescence 635 nm, primary screen (AID 1181).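 Also: score merges 667 nm emission and signal to noise over triplicate slides.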 The following applies: higher = more signal.
Chain of E3 ubiquitin-protein ligase XIAP (Homo sapiens) (P98170 whole entry, looked up): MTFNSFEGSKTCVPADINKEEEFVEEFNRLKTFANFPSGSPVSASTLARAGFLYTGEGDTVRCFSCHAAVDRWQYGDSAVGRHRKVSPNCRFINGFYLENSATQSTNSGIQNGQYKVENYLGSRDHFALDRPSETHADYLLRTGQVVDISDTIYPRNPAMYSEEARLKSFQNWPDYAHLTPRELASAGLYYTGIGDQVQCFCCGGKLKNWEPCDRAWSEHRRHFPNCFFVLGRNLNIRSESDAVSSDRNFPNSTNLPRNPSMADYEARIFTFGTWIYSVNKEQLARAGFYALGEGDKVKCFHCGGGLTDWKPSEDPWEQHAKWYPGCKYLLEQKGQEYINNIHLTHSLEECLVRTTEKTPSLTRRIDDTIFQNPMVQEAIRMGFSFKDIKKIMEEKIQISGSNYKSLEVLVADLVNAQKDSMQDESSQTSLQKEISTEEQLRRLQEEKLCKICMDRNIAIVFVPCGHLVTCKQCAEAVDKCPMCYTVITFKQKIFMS

Calls of active or inactive are those of the source. Unless noted, no rule for the calls is given here.

Take `CN1C(=O)C2C=CC(C(O)c3ccco3)N(Nc3ccccc3)C2C1=O` (stereo not given): the z-score was -0.86 in assay [1]; 1.35 (inactive) in assay [2]; -0.944 (inactive) in [3]; 1.41 (inactive) in [5]; 1.61 (inactive) in assay [6]; -0.436 (inactive) in [7]. Also, the z-score in [8] was -0.0442 (inactive); in assay [9] it was -0.328. The composite z-score was 1.24 (inactive) in [4] and 0.42 in assay [10].

Turning to `COc1cc(C(O)C2C=CC3C(=O)NC(=O)C3N2Nc2ccccn2)cc(OC)c1OC` (stereo not given), the z-score was -0.927 in assay [1]; 0.979 (inactive) in assay [2]; -1.57 (inactive) in [3]; 1.16 (inactive) in assay [5]; 0.228 (inactive) in [6]; -1.24 (inactive) in assay [7]. Moreover, the z-score in assay [8] is -0.397 (inactive); in assay [9] it was -2.04. The values for the composite z-score in assay [4] and in assay [10] were 1.14 (inactive) and -0.031, respectively.

For the compound `C=CCN1C(=O)[C@@]2(Cc3ccccc31)N=C(c1ccc(OCCCO)cc1)O[C@H]2c1ccccc1`, the z-score in assay [1] was -0.0935; in [2] it was -2.94 (inactive); in [3], -2.21 (inactive); in [5], 0.122 (inactive); in assay [6] it was 1.4 (inactive); in [7] it was 1.27 (inactive). In addition, the z-score was 0.775 (inactive) in assay [8] and -2.81 in assay [9]. The composite z-score in [4] is 0.161 (inactive); in assay [10], -0.0009.

As to `O=C(NCCN1CCOCC1)C1N=C(c2ccc(OCCCO)cc2)N(c2ccccc2)O1` (stereo not given), the z-score in assay [1] was -0.154; in assay [2] it was 0.554 (inactive); in assay [3] it was 0.602 (inactive); in assay [5], -0.978 (inactive); in assay [6], -0.377 (inactive); in assay [7], 0.149 (inactive). The results for the z-score in [8] and in assay [9] were 0.116 (inactive) and 0.385, respectively. In addition, the composite z-score in assay [4] is 0.301 (inactive); in assay [10], 0.172.

Turning to `C=CCOC(=O)[C@H]1[C@@H]2C(=O)O[C@@H](c3ccccc3)[C@@H](c3ccccc3)N2[C@@H](c2ccc(OCCOC(=O)[C@@H]3C[C@@H]4C(=O)N[C@@H](CC(C)C)C(=O)N4[C@@H]3c3ccc(O)cc3)cc2)[C@]12C(=O)Nc1ccccc12`, the z-score in assay [1] was 0.256; in assay [2], 1.23 (inactive); in [3], -0.347 (inactive); in [5], 2.94 (inactive); in assay [6] it was 2.05 (inactive); in assay [7], -0.149 (inactive). In addition, the results for the z-score in assay [8] and in assay [9] were -0.72 (inactive) and 0.169, respectively. The composite z-score in [4] is -0.295 (inactive); in [10] it was -0.0559.

Turning to `CCS[C@H]1[C@@H](C(=O)O)[C@H](c2ccc(C)cc2)N(S(=O)(=O)c2ccc(C)cc2)[C@@H]1CC`, the z-score in assay [1] was 0; in assay [2] it was 0.788 (inactive); in assay [3], -0.751 (inactive); in assay [5] it was 0.257 (inactive); in assay [6] it was -0.0137 (inactive); in [7], -0.419 (inactive). For the same compound, the z-score is 0.843 (inactive) in assay [8] and -0.702 in assay [9]. Besides, the composite z-score in [4] was -1.03 (inactive); in [10], -0.167.

Consider `CC(C)C[C@@H]1NC(=O)[C@H](C(C)C)NC(=O)[C@@]23C(=O)N[C@@H](Cc4ccccc4)C2[C@H](C)[C@@]2(C)O[C@H]2C3/C=C/CC/C=C/CNC1=O` (stereo not given in full), for which the z-score in [1] is 0.233; in assay [2], -0.399 (inactive); in assay [3], -0.0691 (inactive); in [5] it was 0.956 (inactive); in assay [6] it was 0.388 (inactive); in assay [7], 1.04 (inactive). Also, the z-score in assay [8] was 0.408 (inactive); in assay [9], 0.628. Further, the composite z-score in assay [4] was -0.313 (inactive); in [10], -0.243.

With `Cc1ccc(S[C@]2(C(=O)NCCCN(C)C)CC(=O)N(Cc3cc(C(F)(F)F)cc(C(F)(F)F)c3)[C@@H]2c2ccc(CO)cc2)cc1`, the z-score was -0.144 in assay [1]; -1.33 (inactive) in [2]; -0.522 (inactive) in assay [3]; 0.621 (inactive) in assay [5]; -0.607 (inactive) in assay [6]; 0.0957 (inactive) in [7]. The results for the z-score in [8] and in assay [9] were -0.339 (inactive) and -0.402, respectively. Also, the composite z-score in [4] is -0.132 (inactive); in assay [10] it was 0.164.

Turning to `O=C(CS)NCCCCCCNC(=O)[C@@H]1C[C@@H]2C(=O)NCC(=O)N2[C@@H]1c1cccc(OCCO)c1`, the z-score was -0.3 in assay [1]; -0.419 (inactive) in [2]; -0.217 (inactive) in assay [3]; 0.351 (inactive) in [5]; 0.752 (inactive) in assay [6]; 0.713 (inactive) in assay [7]. Further, the z-score in [8] was 1.16 (inactive); in assay [9], -0.252. The values for the composite z-score in assay [4] and in assay [10] were -0.216 (inactive) and 0.0346, respectively.

With `CC(C)NC(=O)[C@@]1(C)c2ccccc2C(=O)N(Cc2cc(C(F)(F)F)cc(C(F)(F)F)c2)[C@H]1c1ccc(CO)cc1`, the z-score in assay [1] was 0.121; in assay [2], 0.0934 (inactive); in assay [3], -1.21 (inactive); in assay [5], 0.224 (inactive); in assay [6], 0.784 (inactive); in [7], 0.162 (inactive). The z-score in assay [8] is 0.23 (inactive); in assay [9], -0.148. Moreover, the composite z-score in [4] is 0.356 (inactive); in assay [10], 0.0868.
